According to PubChem BioAssay AID493191 (Broad Institute, 2011):
Hit rate of the full screen: of about 1,300 compounds, about 330 (25%) were called active. The rule behind the calls is not given here. These entries were drawn from the full list. Measured potencies and affinities stand elsewhere.

Experiment: MALME3 melanoma cell viability loss, dose response, orthogonal assay for MITF inhibitor project, CellTiter-Glo, cherry-picked (AID 493191)
Conditions: CellTiter-Glo luminescence, 24 h; series mostly up to 35 µM

Row | Structure (SMILES) | outcome
1 | CCOc1ccc(C(=O)N2CCc3ccccc32)cc1 | inactive
2 | N#C/C(=C\c1cccs1)C(=O)NCC1CCCO1 (centres undefined) | inactive
3 | CN1CCN(CCCOc2ccc(-c3ccccc3)cc2)CC1 | inactive
4 | Cc1ccc2oc(=O)n(CCCOc3ccccc3)c2c1 | inactive
5 | CN(C)Cc1c(O)ccc2c1O/C(=C\C=C\c1ccccc1)C2=O | inactive
6 | Cc1ccccc1OCc1nc2c3cnn(C)c3ncn2n1 | inactive
7 | CC(=O)NC1=C(N(C)C2CCS(=O)(=O)C2)C(=O)c2ccccc2C1=O (centres undefined) | inactive
8 | CCCCC1C(=O)N(c2ccccc2)N(c2ccc(O)cc2)C1=O (centres undefined) | inactive
9 | O=C(COc1ccc2c(c1)CCC2)N1CCc2ccccc21 | inactive
10 | O=C(Nc1ccccc1)NN(C(=O)CCl)c1ccccc1 | inactive
11 | O=C(CCl)N(c1ccccc1)C1CCS(=O)(=O)C1 (centres undefined) | inactive
12 | CN(C)c1ccc(/C=N/N2CCN(c3ccccn3)CC2)cc1 | inactive
13 | Cc1ccc(NC(=O)C2CCN(S(=O)(=O)c3c(C)noc3/C=C/c3ccco3)CC2)nc1 | inactive
14 | CCN=c1scc(-c2ccco2)n1/N=C/c1ccc(O)cc1 | inactive
15 | Cc1ccc(C(CNS(=O)(=O)c2ccc(Br)cc2)N2CCN(C)CC2)cc1 (centres undefined) | inactive
16 | NC(=O)C1CCN(C2=C(NS(=O)(=O)c3ccc(Br)cc3)C(=O)c3ccccc3C2=O)CC1 | inactive
17 | Cc1ccc(S(=O)(=O)Nc2cccc3cccnc23)cc1 | inactive
18 | O=C(/C=C/c1ccc2c(c1)OCCO2)c1ccccc1 | inactive
19 | O=C(NC1=NCCS1)c1ccc(Cl)c(Cl)c1 | inactive
20 | CC(C)c1ccc(C(=O)Nc2cccnc2)cc1 | inactive
21 | O=C(NCc1ccccc1)NC1(C(=O)Nc2ccc3c(c2)OCCO3)CCCCC1 | inactive
22 | COc1ccc(-n2cc(-c3ccc(C)cc3)[n+]3c2SCC3)cc1 | inactive
23 | COc1cc(SC)ccc1C(=O)Nc1nc(C)cs1 | inactive
24 | O=C(Nc1ccc(Br)cc1)c1ccc2c(c1)OCO2 | inactive
25 | O=C(CSc1nc2ccccc2[nH]1)c1ccc2c(c1)OCO2 | inactive

Row | Structure (SMILES) | outcome
26 | Cc1cccc(NC(=O)c2cnn(-c3ccccc3)c2C)c1C | inactive
27 | CCc1nc2oc3ccc(C)cc3c(=O)c2cc1C(=O)OC | inactive
28 | O=C(N/N=C/C(Cl)=C\c1ccccc1)c1cccs1 | inactive
29 | O=C(NCc1ccco1)c1nc2c(nnn2Cc2ccccc2Cl)c(=O)[nH]1 | inactive
30 | CCOc1ccc(N=C(C)C2=C(O)c3ccccc3C2=O)cc1 | inactive
31 | Nc1nnc(/C=C/c2ccccc2Cl)s1 | inactive
32 | O=C(NCC1CCCO1)c1cc(-c2ccc(Cl)cc2Cl)on1 (centres undefined) | inactive
33 | CS/C(N)=N/N=C/c1ccc2c(c1)OCO2 | inactive
34 | CN(C)c1nc(-c2ccccn2)nnc1-c1ccccc1 | inactive
35 | O=C(/C=C/c1ccc(Cl)c([N+](=O)[O-])c1)c1ccc(O)cc1 | inactive
36 | O=C(c1ccc(S(=O)(=O)Cc2ccccc2Cl)c([N+](=O)[O-])c1)N1CCN(c2ccccn2)CC1 | inactive
37 | COc1ccc(/C=C2\SC(=S)N(CCCC(=O)NNC(=O)c3ccccc3O)C2=O)cc1 | inactive
38 | N#C/C(=C(/O)CCl)c1nc2ccccc2[nH]1 | inactive
39 | COc1ccc(O)c(/C=N/NC(=O)c2ccc(CSc3nc(C)cc(C)n3)cc2)c1 | inactive
40 | COc1nc(NC2CCCCC2)nc(NC(C)(C)C)n1 | inactive
41 | O=C(CCCc1ccccc1)Nc1cccc(C(=O)O)c1 | inactive
42 | CCOC(=O)c1[nH]cnc1N=Nc1c(O)ccc2ccccc12 | inactive
43 | O=C1N=C(N2CCOCC2)S/C1=C\C=C/c1ccccc1 | inactive
44 | Cc1nc(-c2ccccn2)sc1C(=O)Nc1ccc(F)cc1F | inactive
45 | O=C(O)c1cc(N/N=C/C(Cl)=C/c2ccccc2)ccc1Cl | inactive
46 | C=CCNC(=O)c1ccc2nc(Cc3ccc(OC)cc3)oc2c1 | inactive
47 | Cc1ccc(C(=O)N/C(=C\c2ccc(-c3ccccc3[N+](=O)[O-])o2)C(=O)NCCN(C)C)cc1 | inactive
48 | CN(C)CCNC(=O)/C(=C/c1ccc(-c2ccc(Cl)cc2)o1)NC(=O)c1ccccc1 | inactive
49 | Cc1ccc(C(=O)N/C(=C\c2ccc(-c3ccccc3[N+](=O)[O-])o2)C(=O)NCCCN(C)C)cc1 | inactive
50 | CCOc1ccc(-n2c(-c3ccc(OC)cc3)c[n+]3c2CCCCC3)cc1 | inactive

Row | Structure (SMILES) | outcome
51 | CCN(CC)C(=O)CCCOc1ccc(Cl)cc1Cl | inactive
52 | Cc1nc2nc(C)c(NS(=O)(=O)c3ccc4c(c3)CCCC4)c(=O)n2[nH]1 | inactive
53 | Cc1cccnc1NC(=O)NC(=O)c1ccc(C(C)(C)C)s1 | inactive
54 | N#Cc1c(NC(=O)CSc2ncn[nH]2)sc2c1CCCCC2 | inactive
55 | N#Cc1c(NC(=O)CSc2ncn[nH]2)sc2c1CCCC2 | inactive
56 | Cn1nnnc1Sc1ncnc2scc(-c3cccs3)c12 | inactive
57 | Cc1ccc(-c2nc(-c3ccncc3)no2)cc1C | inactive
58 | O=C(Nc1cccnc1Cl)c1cc(-c2ccco2)on1 | inactive
59 | CCN(CC)S(=O)(=O)c1cccc(C(=O)N/N=C(\C)c2ccc(O)cc2O)c1 | inactive
60 | COc1cc(CN2CCC(C(=O)NCCC(C)C)CC2)ccc1OCc1ccccc1 | inactive
61 | O=C(Nc1ccc(Nc2ccncc2)cc1)c1ccc([N+](=O)[O-])cc1 | inactive
62 | O=C(Nc1ccc(Cl)cc1)N1CC=CCC1 | inactive
63 | COc1ccc2oc(=N)c(C(=O)Nc3ccccc3Cl)cc2c1 | inactive
64 | CCCCOc1ccc(-c2nnn(C(C)(C)C(=O)OC)n2)cc1 | inactive
65 | CC1=C/C(=N\NC(=S)Nc2cccnc2)CC(C)(C)C1 | inactive
66 | COc1cccc(/C=N/Nc2ncnc3c2ncn3Cc2ccccc2)c1O | inactive
67 | COc1ccc(/C=N/N=C2/SCC(=O)N2Cc2ccccc2)cc1 | inactive
68 | N#Cc1ccc(-c2cccnc2)nc1SCC(=O)c1ccccc1 | inactive
69 | COc1ccccc1N1CCN(/N=C/c2ccc([N+](=O)[O-])cc2)CC1 | inactive
70 | O=C(c1ccc([N+](=O)[O-])s1)N1CCCc2ccccc21 | inactive
71 | O=Cc1ccc(N2Cc3ccccc3C2)cc1 | inactive
72 | COc1ccccc1N1CCN(/N=C\c2ccccc2)CC1 | inactive
73 | Cc1ccc(-c2cc3onc(-c4ccccc4)c3c(=O)n2C)cc1 | inactive
74 | CC(=O)CSc1ccc(-c2nc3cc(C)c(C)cc3[nH]2)cn1 | inactive
